Measured values from PubChem BioAssay AID1159580 (chemical genetic matrix, 2015).
Screen size: about 5,500 compounds; about 2,000 (36%) were called active. Not shown: some 18% with an inconclusive outcome. Cut-off read from the data, not from the text of the source: active = normalized growth mostly below about 0.91 (no sharp cut-off); inconclusive = no clear call, values can overlap the other calls; inactive = mostly above about 0.92. Some of the results follow.

Test: chemical genetic growth profiling, strain panel (AID 1159580);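 note: tested at 20 µM; growth read once vehicle control cultures reached saturation at 30 °C; 1 = growth at the plate median or of vehicle wells; lower values mean less growth of the strain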
Settings: growth OD
[1] = S. cerevisiae deletion strains, locus YAL013W, strain DEP1, hits give low values
[2] = S. cerevisiae deletion strains, locus YBR229C, strain ROT2, hits give low values
[3] = S. cerevisiae deletion strains, locus YDL101C, strain DUN1, hits give low values
[4] = S. cerevisiae deletion strains, locus YDL134C, strain PPH21, hits give low values
[5] = S. cerevisiae deletion strains, locus YDR150W, strain NUM1, hits give low values
[6] = S. cerevisiae deletion strains, locus YEL061C, strain CIN8, hits give low values
[7] = S. cerevisiae deletion strains, locus YGR078C, strain PAC10, hits give low values
[8] = S. cerevisiae deletion strains, locus YHR030C, strain SLT2, hits give low values
[9] = S. cerevisiae deletion strains, locus YJR043C, strain POL32, hits give low values
[10] = S. cerevisiae deletion strains, locus YJR075W, strain HOC1, hits give low values
[11] = S. cerevisiae deletion strains, locus YKL190W, strain CNB1, hits give low values
[12] = S. cerevisiae deletion strains, locus YLR039C, strain RIC1, hits give low values
[13] = S. cerevisiae deletion strains, locus YLR262C, strain YPT6, hits give low values
[14] = S. cerevisiae deletion strains, locus YMR263W, strain SAP30, hits give low values
[15] = S. cerevisiae deletion strains, locus YNL153C, strain GIM3, hits give low values
[16] = S. cerevisiae deletion strains, locus YNL322C, strain KRE1, hits give low values
[17] = S. cerevisiae deletion strains, locus YOL006C, strain TOP1, hits give low values
[18] = S. cerevisiae deletion strains, locus YPL055C, strain LGE1, hits give low values
[19] = S. cerevisiae deletion strains, locus YPL241C, strain CIN2, hits give low values

Measured: normalized growth

CC(SCc1ccccc1)C(=O)O (stereo not given)
inactive: [1] 0.971 | [2] 0.965 | S. cerevisiae deletion strains, locus YCL061C, strain MRC1, hits give low values 0.997 | [3] 1 | [4] 1 | [5] 0.91 | [6] 1.04 | [7] 0.994 | [8] 0.992 | S. cerevisiae deletion strains, locus YHR087W, strain rtc3, hits give low values 0.978 | S. cerevisiae deletion strains, locus YJL187C, strain SWE1, hits give low values 0.986 | [9] 0.981 | [10] 0.965 | [11] 1 | [12] 1.02 | S. cerevisiae deletion strains, locus YLR058C, strain SHM2 (second series), hits give low values 0.988 | S. cerevisiae deletion strains, locus YLR085C, strain ARP6, hits give low values 1.01 | [13] 1.02 | S. cerevisiae deletion strains, locus YML094W, strain GIM5, hits give low values 1.02 | S. cerevisiae deletion strains, locus YMR219W, strain ESC1, hits give low values 0.979 | [14] 0.984 | [15] 0.981 | S. cerevisiae deletion strains, locus YNL298W, strain CLA4 (second series), hits give low values 1.04 | [16] 0.991 | S. cerevisiae deletion strains, locus YNR030W, strain Alg12, hits give low values 1 | [17] 1.02 | [18] 0.856 | [19] 1 | S. cerevisiae deletion strains, locus YPR135W, strain CTF4, hits give low values 0.976

CCc1cccc(C)c1N(C(=O)CCl)C(C)COC (stereo not given)
inactive: [1] 1.01 | S. cerevisiae deletion strains, locus YBR021W, strain FUR4, hits give low values 0.996 | [2] 1 | S. cerevisiae deletion strains, locus YCL029C, strain bik1, hits give low values 1.02 | S. cerevisiae deletion strains, locus YDL035C, strain GPR1, hits give low values 1.02 | S. cerevisiae deletion strains, locus YDL074C, strain BRE1, hits give low values 1.02 | [3] 1.02 | [4] 1.01 | S. cerevisiae deletion strains, locus YDL185W, strain tfp1, hits give low values 1.02 | S. cerevisiae deletion strains, locus YDL192W, strain arf1, hits give low values 1.02 | S. cerevisiae deletion strains, locus YDR101C, strain arx1, hits give low values 1.01 | [5] 1.01 | S. cerevisiae deletion strains, locus YDR162C, strain NBP2, hits give low values 1.01 | S. cerevisiae deletion strains, locus YDR318W, strain mcm21, hits give low values 1.01 | S. cerevisiae deletion strains, locus YDR388W, hits give low values 1.01 | S. cerevisiae deletion strains, locus YDR502C, strain sam2, hits give low values 1.02 | [6] 1.01 | S. cerevisiae deletion strains, locus YER110C, hits give low values 1.02 | S. cerevisiae deletion strains, locus YER155C, strain BEM2, hits give low values 1.01 | S. cerevisiae deletion strains, locus YER167W, strain BCK2, hits give low values 1.02 | S. cerevisiae deletion strains, locus YGL078C, strain dbp3, hits give low values 1.01 | S. cerevisiae deletion strains, locus YGL086W, strain mad1, hits give low values 1.01 | S. cerevisiae deletion strains, locus YGL248W, strain PDE1, hits give low values 1.01 | [7] 1.02 | S. cerevisiae deletion strains, locus YGR135W, strain pre9, hits give low values 1.01 | S. cerevisiae deletion strains, locus YGR229C, strain SMI1, hits give low values 1.03 | S. cerevisiae deletion strains, locus YGR252W, strain gcn5, hits give low values 1.01 | [8] 1.01 | S. cerevisiae deletion strains, locus YHR079C, strain IRE1 (second series), hits give low values 1.02 | S. cerevisiae deletion strains, locus YHR094C, strain hxt1, hits give low values 1.02 | S. cerevisiae deletion strains, locus YHR129C, strain ARP1, hits give low values 1.01 | S. cerevisiae deletion strains, locus YHR200W, strain rpn10, hits give low values 1.02 | S. cerevisiae deletion strains, locus YIL066C, strain RNR3, hits give low values 1.02 | S. cerevisiae deletion strains, locus YIL073C, strain SPO22, hits give low values 1.05 | S. cerevisiae deletion strains, locus YIL125W, strain kgd1, hits give low values 1.02 | S. cerevisiae deletion strains, locus YIR030C, strain dcg1, hits give low values 1.02 | S. cerevisiae deletion strains, locus YJL095W, strain BCK1, hits give low values 0.991 | S. cerevisiae deletion strains, locus YJL134W, strain LCB3, hits give low values 1.02 | S. cerevisiae deletion strains, locus YJL168C, strain set2, hits give low values 1.01 | S. cerevisiae deletion strains, locus YJL187C, strain SWE1 (second series), hits give low values 1.01 | [9] 1.02 | [10] 1.01 | S. cerevisiae deletion strains, locus YKL009W, strain mrt4, hits give low values 1.03 | S. cerevisiae deletion strains, locus YKL068W, hits give low values 1.01 | S. cerevisiae deletion strains, locus YKL085W, strain MDH1 (second series), hits give low values 1.02 | S. cerevisiae deletion strains, locus YKL085W, strain MDH1, hits give low values 1.02 | [11] 1.02 | S. cerevisiae deletion strains, locus YKR001C, strain vps1, hits give low values 1.03 | [12] 0.993 | S. cerevisiae deletion strains, locus YLR058C, strain SHM2, hits give low values 1.01 | S. cerevisiae deletion strains, locus YLR102C, strain apc9, hits give low values 1.02 | [13] 1.03 | S. cerevisiae deletion strains, locus YLR268W, strain sec22, hits give low values 1.01 | S. cerevisiae deletion strains, locus YLR330W, strain CHS5, hits give low values 1.01 | S. cerevisiae deletion strains, locus YLR342W, strain FKS1 (second series), hits give low values 1.04 | S. cerevisiae deletion strains, locus YLR371W, strain rom2, hits give low values 1.02 | S. cerevisiae deletion strains, locus YLR418C, strain cdc73, hits give low values 1.01 | S. cerevisiae deletion strains, locus YML016C, strain PPZ1, hits give low values 1.01 | S. cerevisiae deletion strains, locus YML032C, strain rad52, hits give low values 0.992 | S. cerevisiae deletion strains, locus YML124C, strain tub3, hits give low values 1.02 | S. cerevisiae deletion strains, locus YMR078C, strain ctf18, hits give low values 1.02 | S. cerevisiae deletion strains, locus YMR223W, strain ubp8, hits give low values 1.02 | [14] 1 | S. cerevisiae deletion strains, locus YMR307W, strain GAS1, hits give low values 1 | S. cerevisiae deletion strains, locus YNL067W, strain RPL9B, hits give low values 1.01 | S. cerevisiae deletion strains, locus YNL128W, strain TEP1, hits give low values 1.01 | [15] 1.01 | S. cerevisiae deletion strains, locus YNL233W, strain BNI4, hits give low values 1.01 | S. cerevisiae deletion strains, locus YNL250W, strain rad50, hits give low values 1.01 | S. cerevisiae deletion strains, locus YNL271C, strain bni1, hits give low values 1.03 | S. cerevisiae deletion strains, locus YNL298W, strain CLA4, hits give low values 1.02 | S. cerevisiae deletion strains, locus YNL307C, strain MCK1, hits give low values 1.02 | [16] 1.01 | S. cerevisiae deletion strains, locus YNR052C, strain pop2, hits give low values 1.02 | [17] 1.03 | S. cerevisiae deletion strains, locus YOL012C, strain htz1 0.819 | S. cerevisiae deletion strains, locus YOL147C, strain pex11, hits give low values 1.02 | S. cerevisiae deletion strains, locus YOR061W, strain CKA2, hits give low values 1.01 | S. cerevisiae deletion strains, locus YOR069W, strain VPS5, hits give low values 1.01 | S. cerevisiae deletion strains, locus YOR136W, strain idh2, hits give low values 1.01 | S. cerevisiae deletion strains, locus YOR144C, strain elg1, hits give low values 1.02 | S. cerevisiae deletion strains, locus YOR184W, strain ser1, hits give low values 1.03 | S. cerevisiae deletion strains, locus YOR316C, strain cot1, hits give low values 1.02 | [18] 1.03 | [19] 1.02 | S. cerevisiae deletion strains, locus YPR119W, strain clb2, hits give low values 1.01 | S. cerevisiae deletion strains, locus YPR141C, strain kar3, hits give low values 1.02 | S. cerevisiae deletion strains, locus YPR163C, strain tif3, hits give low values 1.02 | S. cerevisiae deletion strains, locus YPR167C, strain met16, hits give low values 1.02 | S. cerevisiae deletion strains, strain wtn01, hits give low values 1.02 | S. cerevisiae strains, strain wild type, hits give low values 1
